Assay outcomes from PubChem.
VP16 counter: Gal4-VP16 reporter inhibition counter-screen; Drosophila S2 Gal4-VP16 UAS-luciferase, luminescence, 20 h; Potency, µM (highest dose often 53.6 µM), without a hit: at the top dose activity, negative = inhibition, usual class: inhibitors; actives 3.5% (n = 310,000); AID 2546;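 further: Gal4-VP16 expression switched on by copper sulfate through the metallothionein promoter; on the % scale 0 is the no-effect control and ±100 the full control effect; nearly all actives have a fitted effect of over 50% in size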
SW480 rereplic: inducers of DNA re-replication in SW480 colon cancer cells | SW480 DNA re-replication, Hoechst DNA content imaging, 48 h | Potency, µM (series often up to 46.1 µM), inactives show top-dose re-replication activation, actives largely listed as activators | actives 1.8% (n = 340,000) | AID 624297; further: % of control where 0% means no effect; nearly all actives have a fitted effect of over 55% in size
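Quantitative HTS format with DMSO vehicle controls; 48 hr drug incubation at 37 C, then 40 min Hoechst staining and scanning imager measurement at 405 nm excitation.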
KB-V1 cytotox: kills drug-selected multidrug resistant KB-V1 cells | KB-V1 MDR cells viability, CellTiter-Glo, 72 h | Potency, µM (series often up to 46.1 µM), actives largely listed as cytotoxic | actives 3.4% (n = 400,000) | AID 1347076; further: on the % scale 0 is the no-effect control and ±100 the full control effect; nearly all actives have a fitted effect of over 60% in size
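Luminescent ATP read-out (CellTiter-Glo, 10 min) measures survival of drug-selected KB-V1 MDR cells after 72 h, 37 degrees C compound exposure. Medium: phenol-red-free DMEM, 10% FBS. Values from fitted concentration-response curves.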
MCF10A rerep: induces DNA re-replication in MCF 10a normal breast cells. Potency, µM (highest dose often 46.1 µM), for inactives: at the highest dose activity, positive = re-replication, usual class: activators. MCF 10A DNA re-replication, Hoechst nuclear intensity, 48 h. actives 2.9% (n = 350,000). AID 624296; further: % of control where 0% means no effect; nearly all actives have a fitted effect of over 50% in size
KB-3-1 tox: KB-3-1 parental cell cytotoxicity; KB-3-1 viability, CellTiter-Glo ATP luminescence, 72 h; Potency, µM (titrated, usually from 46.1 µM), actives largely listed as cytotoxic; AID 1347075; actives 1.4% (n = 400,000); further: on the % scale 0 is the no-effect control and ±100 the full control effect; nearly all actives have a fitted effect of over 60% in size
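KB-3-1 cells, DMEM (no phenol red) + 10% FBS; compound by pin transfer, 72 h, 37 °C. Readout: CellTiter-Glo luminescence after 10 min. Data normalized, curve-fitted.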
RORgamma inh: blocks mouse ROR gamma transcriptional activity; P51450; Drosophila S2 Gal4-RORgamma UAS-luciferase reporter, 20 h; Potency, µM (doses to about 53.6 µM), inactives show at the highest dose activity change, negative = inhibition, most hits filed as inhibitors; actives 5.4% (n = 310,000); AID 2551; further: on the % scale 0 is the no-effect control and ±100 the full control effect; nearly all actives have a fitted effect of over 60% in size
Target sequence (P51450 whole entry, looked up, the tested form may be a part): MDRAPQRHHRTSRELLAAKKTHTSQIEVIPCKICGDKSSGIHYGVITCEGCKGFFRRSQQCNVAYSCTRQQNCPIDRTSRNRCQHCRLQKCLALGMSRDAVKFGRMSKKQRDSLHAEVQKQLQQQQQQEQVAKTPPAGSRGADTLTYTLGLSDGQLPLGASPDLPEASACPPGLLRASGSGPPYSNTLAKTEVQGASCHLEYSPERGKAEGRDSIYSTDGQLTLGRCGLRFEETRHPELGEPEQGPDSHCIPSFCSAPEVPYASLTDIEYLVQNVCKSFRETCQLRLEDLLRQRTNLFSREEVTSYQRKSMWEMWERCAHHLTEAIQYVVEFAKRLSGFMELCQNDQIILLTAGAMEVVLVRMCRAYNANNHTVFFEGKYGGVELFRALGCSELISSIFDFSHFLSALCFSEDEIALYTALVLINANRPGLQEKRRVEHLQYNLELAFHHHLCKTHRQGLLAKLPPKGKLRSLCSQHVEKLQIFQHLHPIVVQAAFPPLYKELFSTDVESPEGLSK
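Stable Schneider cell line, Gal4 DNA-binding domain fused to ROR gamma, UAS-luciferase. Cmpd 1 hr RT → CuSO4 700 uM final → 20 hr RT → luciferase reagent 10 min → luminescence.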
Starred values were filed as active, the others as inactive; ! = repeats disagree. A selection: hits, their analogues and other compounds. The true share with any hit is near 10%. The call rests on the fitted dose curve; in most records, active means well fitted curve in the direction sought with a large enough effect; inconclusive means small, poorly fitted or top-dose-only effect, or another doubt; inactive means no such curve, though single readings can be large; an effect the other way counts as inactive or inconclusive. Potency means the concentration at half of the fitted maximal effect.

What do the screens show for `O=C(Nc1ccccc1Cl)N1CCN(c2ccccn2)CC1`?
VP16 counter: 25.6%; SW480 rereplic: -18.5%; KB-V1 cytotox: 16.4µM*; MCF10A rerep: -1.0%; KB-3-1 tox: inconclusive; RORgamma inh: -11.0%

How did COc1ccc(CCNc2c(C)c(C)nc3ncnn23)cc1 do in these assays?
VP16 counter: 6.31µM*; SW480 rereplic: 8.2µM*; KB-V1 cytotox: inactive; MCF10A rerep: inconclusive; KB-3-1 tox: inactive; RORgamma inh: -30.3%

How did O=C(N/N=C/c1cccnc1)c1cc(-c2ccccc2)nc2ccccc12 do in these assays?
VP16 counter: -0.1%; SW480 rereplic: -1.7%; KB-V1 cytotox: inactive; MCF10A rerep: 15.3%; KB-3-1 tox: inactive; RORgamma inh: 0.4%

What do the screens show for `N#Cc1ccc(CN2CCCC3(CCN(C(=O)c4cccc(F)c4)CC3)C2)cc1`?
VP16 counter: -1.0%; RORgamma inh: -14.3%

What do the screens show for `CC(C)CCOc1ccc(C2=NNC(=O)CC2)cc1`?
VP16 counter: 26.7%; SW480 rereplic: 12.6%; KB-V1 cytotox: 1.84µM*; MCF10A rerep: 0.5%; KB-3-1 tox: inconclusive; RORgamma inh: 20.6%

What do the screens show for `CCN(CC)CCNc1nc2c(c(=O)[nH]c(=O)n2C)n1CC(O)COc1ccc(Cl)cc1Cl` (centres undefined)?
VP16 counter: -7.7%; SW480 rereplic: -10.6%; KB-V1 cytotox: inactive; MCF10A rerep: -8.4%; KB-3-1 tox: inactive; RORgamma inh: 13.9%

What do the screens show for `COc1ccc(-c2nsc3c(N4CCCCC4C)ncnc23)cc1` (centres undefined)?
VP16 counter: inconclusive; SW480 rereplic: 18.8%; KB-V1 cytotox: inactive; MCF10A rerep: inconclusive; KB-3-1 tox: inactive; RORgamma inh: 0.282µM*

How did COc1ccc(S(=O)(=O)N2CCOC23CCN(S(=O)(=O)c2ccccc2)CC3)cc1 do in these assays?
SW480 rereplic: 7.31µM*; KB-V1 cytotox: inactive; MCF10A rerep: 6.0%; KB-3-1 tox: inactive

What do the screens show for `Cc1ccc(NC(=S)NC(C)(C)C)c([N+](=O)[O-])c1`?
VP16 counter: 7.94µM*; SW480 rereplic: 99.4%; KB-V1 cytotox: inactive; MCF10A rerep: 17.7%; KB-3-1 tox: inactive; RORgamma inh: 3.16µM*

How did CCN1CCN(C(=O)CN(c2cc(OC)ccc2OC)S(C)(=O)=O)CC1 do in these assays?
VP16 counter: 2.2%; SW480 rereplic: -6.8%; KB-V1 cytotox: inactive; MCF10A rerep: 0.8%; KB-3-1 tox: inactive; RORgamma inh: 15.8%

What do the screens show for `CCCC(=O)N(c1ccc2oc3c(c2c1)CCCC3)S(=O)(=O)c1cc(C)ccc1C`?
KB-V1 cytotox: inconclusive; KB-3-1 tox: inactive

Results for COc1ccc(-c2ccnc3nc(Sc4ncc(C(F)(F)F)cc4Cl)nn23)cc1 ?
VP16 counter: -7.2%; SW480 rereplic: 6.0%; KB-V1 cytotox: 14.6µM*; MCF10A rerep: -2.0%; KB-3-1 tox: inactive; RORgamma inh: 1.5%

What do the screens show for `O=S(=O)(NCc1ccccc1)c1ccc(-c2cnc(C3CC3)o2)cc1`?
VP16 counter: -15.8%; SW480 rereplic: -9.6%; KB-V1 cytotox: 14.6µM*!; MCF10A rerep: inconclusive; KB-3-1 tox: 18.4µM*!; RORgamma inh: 36.7%

Results for O=C1C=C(c2ccccc2)C(=O)N1Nc1ccccc1 ?
VP16 counter: 5.01µM*; SW480 rereplic: inconclusive; KB-V1 cytotox: inactive; MCF10A rerep: inconclusive; KB-3-1 tox: inconclusive; RORgamma inh: 4.47µM*

How did O=C(O)c1cccc(N/N=C/c2ccc(F)c(F)c2)c1 do in these assays?
VP16 counter: 1.7%; SW480 rereplic: -1.9%; KB-V1 cytotox: inactive; MCF10A rerep: 0.7%; KB-3-1 tox: inactive; RORgamma inh: -16.3%

What do the screens show for `CCn1cc(C(=O)NCc2ccccc2)c(=O)c2cc(S(=O)(=O)N3CCCCCC3)ccc21`?
KB-V1 cytotox: inactive; KB-3-1 tox: inactive
